Results reported in PubChem BioAssay (NCATS).
Inconclusive results are not listed. Calls of active or inactive are those of the source. Calls follow the shape of the dose curve; as a rule, active = well fitted curve in the direction sought with a large enough effect; inconclusive = small, poorly fitted or top-dose-only effect, or another doubt; inactive = no such curve, though single readings can be large; an effect the other way counts as inactive or inconclusive.

Legend:
NIH3T3 = experiment: qHTS assay to identify novel small-molecules to repurpose for Merkel cell carcinoma treatment (AID 1296009); conditions: MCC and control cell lines, CellTiter-Glo viability, 72 h; at 44.8 µM (top of the series) unless noted; also: nearly all actives have a fitted effect of over 60% in size
Outline: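 Cells were incubated with compound for 72 hr at 37 degree celsius before CellTiter-Glo addition. Luminescence was normalized with no-cell wells as full cytotoxicity and DMSO as baseline.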

C33A = experiment: Primary qHTS to identify gynecologic anti-cancer compounds using libraries of approved drugs and bioactive compounds (AID 1345084); conditions: Gynecologic cancer cell panel viability, ATPlite luminescence, 48 h; series mostly up to 57.5 µM; also: % is scaled to controls: 0 for no effect and ±100 for the full control effect; nearly all actives have a fitted effect of over 55% in size
Outline: (§1)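 Cytotoxicity screen measuring ATP content by luciferase luminescence. Each compound is applied at five concentrations for 48 h at 37 C with 5% CO2.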

CAOV3 = experiment: as above; conditions: Gynecologic cancer cell panel viability, ATPlite luminescence, 48 h; series mostly up to 57.5 µM
Outline: as §1

CASKI = experiment: as above; conditions: Gynecologic cancer cell panel viability, ATPlite luminescence, 48 h; series mostly up to 57.5 µM
Outline: as §1

Es-2 = experiment: as above; conditions: Gynecologic cancer cell panel viability, ATPlite luminescence, 48 h; series mostly up to 57.5 µM
Outline: as §1

HeLa = experiment: as above; conditions: Gynecologic cancer cell panel viability, ATPlite luminescence, 48 h; series mostly up to 57.5 µM
Outline: as §1

Hek293T = experiment: as above; conditions: Gynecologic cancer cell panel viability, ATPlite luminescence, 48 h, control line for the selectivity index; series mostly up to 57.5 µM
Outline: as §1

JEG-3 = experiment: as above; conditions: Gynecologic cancer cell panel viability, ATPlite luminescence, 48 h; series mostly up to 57.5 µM
Outline: as §1

OV90 = experiment: as above; conditions: Gynecologic cancer cell panel viability, ATPlite luminescence, 48 h; series mostly up to 57.5 µM
Outline: as §1

PA-1 = experiment: as above; conditions: Gynecologic cancer cell panel viability, ATPlite luminescence, 48 h; series mostly up to 57.5 µM
Outline: as §1

SKOV3 = experiment: as above; conditions: Gynecologic cancer cell panel viability, ATPlite luminescence, 48 h; series mostly up to 57.5 µM
Outline: as §1

Tov-21-G = experiment: as above; conditions: Gynecologic cancer cell panel viability, ATPlite luminescence, 48 h; series mostly up to 57.5 µM
Outline: as §1

Tov112D = experiment: as above; conditions: Gynecologic cancer cell panel viability, ATPlite luminescence, 48 h; series mostly up to 57.5 µM
Outline: as §1

CC1=C2C3OC(=O)C(C)C3(O)CCC2(C)CCC1=O (configuration not stated)
inactive: outcome (NIH3T3) | Potency (C33A) | Potency (CAOV3) | Potency (CASKI) | Potency (Es-2) | Potency (HeLa) | Potency (Hek293T) | Potency (JEG-3) | Potency (OV90) | Potency (PA-1) | Potency (SKOV3) | Potency (Tov-21-G) | Potency (Tov112D)

O=C(NN1CCCCC1)c1nn(-c2ccc(Cl)cc2Cl)c(-c2ccc(C#Cc3ccc(C(F)(F)F)cc3)s2)c1CNS(=O)(=O)N1CCCC1
inactive: outcome (NIH3T3) | Potency (C33A) | Potency (CAOV3) | Potency (CASKI) | Potency (Es-2) | Potency (HeLa) | Potency (Hek293T) | Potency (JEG-3) | Potency (OV90) | Potency (PA-1) | Potency (SKOV3) | Potency (Tov-21-G) | Potency (Tov112D)

CC1OC(OC2C(O)C(C(=O)O)OC(OC3CCC4(C)C(CCC5(C)C4C=CC4=C6CC(C)(C)CC(O)C6(C)CCC45C)C3(C)C)C2OC2OCC(O)C(O)C2O)C(O)C(O)C1O (configuration not stated)
inactive: outcome (NIH3T3) inactive [at 9.27 µM] | activity change, negative = cytotoxicity (C33A) 25.5% [at 11.6 µM] | activity change, negative = cytotoxicity (CAOV3) 25.6% [at 11.6 µM] | activity change, negative = cytotoxicity (CASKI) 17.4% [at 11.6 µM] | activity change, negative = cytotoxicity (Es-2) -1.97% [at 11.6 µM] | activity change, negative = cytotoxicity (HeLa) -2.13% [at 11.6 µM] | activity change, negative = cytotoxicity (Hek293T) -1.86% [at 11.6 µM] | activity change, negative = cytotoxicity (JEG-3) 0.12% [at 11.6 µM] | activity change, negative = cytotoxicity (OV90) 1.31% [at 11.6 µM] | activity change, negative = cytotoxicity (PA-1) 8.55% [at 11.6 µM] | activity change, negative = cytotoxicity (SKOV3) 1.68% [at 11.6 µM] | activity change, negative = cytotoxicity (Tov-21-G) 7.57% [at 11.6 µM] | activity change, negative = cytotoxicity (Tov112D) 16.2% [at 11.6 µM]

O=C(NCc1ccc(OC(F)(F)F)cc1)C1c2ccccc2C(=O)N1C1CCOCC1 (configuration not stated)
inactive: outcome (NIH3T3) | Potency (C33A) | Potency (CAOV3) | Potency (CASKI) | Potency (Es-2) | Potency (HeLa) | Potency (Hek293T) | Potency (JEG-3) | Potency (OV90) | Potency (PA-1) | Potency (SKOV3) | Potency (Tov-21-G) | Potency (Tov112D)

CC1(CO)CC[C@]2(C(=O)O[C@@H]3O[C@H](CO)[C@@H](O)[C@H](O)[C@H]3O)CC[C@]3(C)C(=CCC4[C@@]5(C)CC[C@H](O[C@@H]6O[C@H](C(=O)O)[C@@H](O)[C@H](O)[C@H]6O)C(C)(C)C5CC[C@]43C)C2C1 (some centres not stated)
inactive: outcome (NIH3T3) inactive [at 9.27 µM] | activity change, negative = cytotoxicity (C33A) 12.6% [at 11.6 µM] | activity change, negative = cytotoxicity (CAOV3) 12.9% [at 11.6 µM] | activity change, negative = cytotoxicity (CASKI) -3.81% [at 11.6 µM] | activity change, negative = cytotoxicity (Es-2) 8.61% [at 11.6 µM] | activity change, negative = cytotoxicity (HeLa) 8.66% [at 11.6 µM] | activity change, negative = cytotoxicity (Hek293T) 11.3% [at 11.6 µM] | activity change, negative = cytotoxicity (JEG-3) 10.8% [at 11.6 µM] | activity change, negative = cytotoxicity (OV90) 2.36% [at 11.6 µM] | activity change, negative = cytotoxicity (PA-1) 28.3% [at 11.6 µM] | activity change, negative = cytotoxicity (SKOV3) 13% [at 11.6 µM] | activity change, negative = cytotoxicity (Tov-21-G) 6.77% [at 11.6 µM] | activity change, negative = cytotoxicity (Tov112D) 9.6% [at 11.6 µM]

C#Cc1cnc2[nH]c(=O)n(C(CC)CC)c2n1
inactive: outcome (NIH3T3) | Potency (C33A) | Potency (CAOV3) | Potency (CASKI) | Potency (Es-2) | Potency (HeLa) | Potency (Hek293T) | Potency (JEG-3) | Potency (OV90) | Potency (PA-1) | Potency (SKOV3) | Potency (Tov-21-G) | Potency (Tov112D)

c1ccc(C(OC2CCN(CCCc3nn[nH]n3)CC2)c2ccccc2)cc1
inactive: outcome (NIH3T3) | Potency (C33A) | Potency (CAOV3) | Potency (CASKI) | Potency (Es-2) | Potency (HeLa) | Potency (Hek293T) | Potency (JEG-3) | Potency (OV90) | Potency (PA-1) | Potency (SKOV3) | Potency (Tov-21-G) | Potency (Tov112D)

C=C1CC2C3(C)C(O)CC(=O)C(C)(C)C3C(OC(C)=O)C(OC(C)=O)C2(C)C2C(=O)OC(C)(C(=O)OC)C(=O)C12C (configuration not stated)
inactive: outcome (NIH3T3) inactive [at 17.4 µM] | Potency (C33A) | Potency (CAOV3) | Potency (CASKI) | Potency (Es-2) | Potency (HeLa) | Potency (Hek293T) | Potency (JEG-3) | Potency (OV90) | Potency (PA-1) | Potency (SKOV3) | Potency (Tov-21-G) | Potency (Tov112D)

CC1CCCC2OC2C(=O)c2c(O)cc(O)cc2CC(=O)O1 (configuration not stated)
inactive: outcome (NIH3T3) | Potency (C33A) | Potency (CAOV3) | Potency (CASKI) | Potency (Es-2) | Potency (HeLa) | Potency (Hek293T) | Potency (JEG-3) | Potency (OV90) | Potency (PA-1) | Potency (SKOV3) | Potency (Tov-21-G) | Potency (Tov112D)

CC(C)=CCCC1(C)Oc2cc3c(c4c2C2C(O4)C(C)(O)CCC21)CN(C(CCC(=O)O)C(=O)O)C3=O (configuration not stated)
inactive: outcome (NIH3T3) inactive [at 17.4 µM] | Potency (C33A) | Potency (CAOV3) | Potency (CASKI) | Potency (Es-2) | Potency (HeLa) | Potency (Hek293T) | Potency (JEG-3) | Potency (OV90) | Potency (PA-1) | Potency (SKOV3) | Potency (Tov-21-G) | Potency (Tov112D)

CC1=CC2(O)/C=C/C(C)(O)CC(O)/C=C/C(=O)OC23C(=O)NC(CC(C)C)C3C1C (configuration not stated)
inactive: outcome (NIH3T3) inactive [at 17.4 µM] | Potency (C33A) | Potency (CAOV3) | Potency (CASKI) | Potency (Es-2) | Potency (HeLa) | Potency (Hek293T) | Potency (JEG-3) | Potency (OV90) | Potency (PA-1) | Potency (SKOV3) | Potency (Tov-21-G) | Potency (Tov112D)

C[C@@H]1C[C@H](O)/C=C/[C@H](O)[C@@H](O)CC(=O)O1
inactive: outcome (NIH3T3) | Potency (C33A) | Potency (CAOV3) | Potency (CASKI) | Potency (Es-2) | Potency (HeLa) | Potency (Hek293T) | Potency (JEG-3) | Potency (OV90) | Potency (PA-1) | Potency (SKOV3) | Potency (Tov-21-G) | Potency (Tov112D)

CC(C)(C)NCC(O)COc1cccc2c1CCCC2=O (configuration not stated)
inactive: outcome (NIH3T3) | Potency (C33A) | Potency (CAOV3) | Potency (CASKI) | Potency (Es-2) | Potency (HeLa) | Potency (Hek293T) | Potency (JEG-3) | Potency (OV90) | Potency (PA-1) | Potency (SKOV3) | Potency (Tov-21-G) | Potency (Tov112D)

C=C1CCC2C(C)(COC3OC(COC(=O)CC(=O)O)C(O)C(O)C3O)CCCC2(C)C1CCC1=CCOC1=O (configuration not stated)
inactive: outcome (NIH3T3) inactive [at 17.4 µM] | Potency (C33A) | Potency (CAOV3) | Potency (CASKI) | Potency (Es-2) | Potency (HeLa) | Potency (Hek293T) | Potency (JEG-3) | Potency (OV90) | Potency (PA-1) | Potency (SKOV3) | Potency (Tov-21-G) | Potency (Tov112D)
